PubChem BioAssay (NCI)
Compounds without any hit were thinned out: in the full panel of roughly 83,000, 20% have a hit.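 Results are percent growth after 48 hours of single-concentration exposure. 100 means growth as in untreated cells, lower positive values show inhibition; negative values down to -100 show cell death.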 A number with no mark means an inactive call. Activity calls are given as the source filed them. The calls were made as follows: active = growth percent below 10; inactive = the rest.

System: SNB-75 CNS
Assay: NCI-60 one-dose screen, 48 h (100 = growth as untreated, 0 = no growth, -100 = all killed)
Settings: 10 µM unless noted

Structure (SMILES) | growth
O=C(Nc1ccc(CN2CCOCC2)c(C(F)(F)F)c1)c1nc2ccc3[nH]ncc3c2c2c1CCCC2 | 128%
CC(C)[C@H]1CCC2=C3CC[C@]45OC(=O)[C@@]6(CCC(C)(C)C[C@H]64)CC[C@@]5(C)[C@]3(C)CC[C@@]21C | 30.4% [100 µM]
Cc1ccc2c(c1)/C(=N\N=C/c1cn(C(C)C)c3ccccc13)C(=O)N2 | 67.3%
COc1ccc(C(=O)c2nccc3cc(OC)c(OC)cc23)cc1OC | 89.5%
Nc1cc(C(=O)O)[nH]c(=S)n1 | 91.4%
CC1(C)CC[C@]2(C(=O)O)CC[C@]3(C)C(=CC[C@@H]4[C@@]5(C)C/C(=C/c6cccnc6)[C@H](O)C(C)(C)[C@@H]5CC[C@]43C)[C@@H]2C1 | 19.5% [100 µM]
ClC1=C(Cl)C(Cl)=C(Cl)C1=Cc1ccccc1 | -77% (active)
CCCCC(CCCCCC(CCCC)C1NC(C)Cc2cc(OC)c(OC)cc21)C1NC(C)Cc2cc(OC)c(OC)cc21 (stereo not drawn) | -99.9% (active)
COc1ccccc1S(=O)Nc1ccccc1 (stereo not drawn) | 87.4%
Cc1cnc(N)nc1OCC(C)(C)CNC(=O)c1cccc(-c2ccc(S(=O)(=O)Nc3ccc4c(c3)N(C(=O)C3CC3)CCC4)cc2)c1 | 48.1%
C=C(C)[C@@H]1CC[C@]2(COC(=O)c3ccccc3C(=O)O)CC[C@]3(C)[C@H](CC[C@@H]4[C@@]5(C)CC[C@H](OC(=O)c6ccccc6C(=O)O)C(C)(C)[C@@H]5CC[C@]43C)[C@@H]12 | -20.7% [100 µM] (active)
Cc1cc(N2CCCCCC2)nc(N2CCN(CC(=O)Nc3ccc4c(ccn4Cc4ccccc4)c3)CC2)n1 | 69.6%
CC1(C)C(=O)/C(=C\c2cccnc2)C[C@]2(C)[C@H]3CC[C@@H]4[C@H]5[C@H](C(=O)/C=C/c6cccnc6)CC[C@]5(C(=O)O)CC[C@@]4(C)[C@]3(C)CC[C@@H]12 | -96.5% [100 µM] (active)
CCN(CC)CCSC(=O)C(O)(c1ccccc1)C1CCCC1 (stereo not drawn) | 95.2%
O=C(NNc1ccc(-c2ccccc2)nn1)c1ccccc1 | 71%
Cc1cc2c(C(C)C)c(O)c(O)c(C=NCc3ccoc3)c2c(O)c1-c1c(C)cc2c(C(C)C)c(O)c(O)c(C=NCc3ccco3)c2c1O | 64.9%
c1ccc(-c2nnc(-c3c[nH]c4ncccc34)s2)cc1 | 59.6%
Cc1ccc(-c2cc(-c3ccc(C)cc3)nc(NCCNc3ccnc4cc(Cl)ccc34)n2)cc1 | -30.2% (active)
Cn1cc(-c2noc(C(=O)c3cn(C)c4ncccc34)n2)c2ccccc21 | 60.4%

Structure (SMILES) | growth
Cc1cc(NN=C(c2ccc(O)cc2)c2ccc(O)cc2)c([N+](=O)[O-])cc1[N+](=O)[O-] | 74.3%
O=C(C[n+]1ccn(CC(OCc2ccc(Cl)cc2Cl)c2ccc(Cl)cc2Cl)c1)c1ccc(F)cc1 (stereo not drawn) | -99% (active)
COc1cc(-c2nc(SCCC(C)C)nc(Nc3ccc(S(N)(=O)=O)cc3)c2C#N)cc(OC)c1OC | 47.6%
CC(C)=CCC[C@](C)(O)[C@H]1CC[C@]2(C)[C@@H]1CC[C@@H]1[C@@]3(C)CC[C@H](OC(=O)CCC(=O)O)C(C)(C)[C@@H]3CC[C@]12C | 43.3% [100 µM]
C=C(C)[C@@H]1CC[C@]2(C)[C@H](CC[C@@H]3[C@@H]([C@@](C)(O)CCC=C(C)C)CC[C@]32C)[C@@]1(C)CCC(=O)O | -37.5% [100 µM] (active)
O=C(CCN1CCCCC1)c1ccc2ccccc2c1 | 93.6%
O=C(N/N=C/c1c(Cl)cccc1Cl)c1cccc(Nc2ccnc(C(F)(F)F)c2)c1 | 93.7%
CCc1ccc(C2=C/C(=C/c3ccccc3)C(=O)N2CCc2ccc(S(N)(=O)=O)cc2)cc1 | 66.3%
COc1cc2c(cc1OCCCCCOc1ccc(-n3c(C)nc4ccccc4c3=O)cc1)N=C[C@@H]1CCCN1C2=O | -80.9% (active)
CCN(CCO)CCC(=O)c1ccc([N+](=O)[O-])cc1 | 93.2%
COc1c(B(O)O)cccc1-c1nc2ccc3[nH]ncc3c2c2c1CCC2 | 32.7%
Cc1ccc(-c2cc(O)c(-c3ccc(C)cc3C)cc2O)c(C)c1 | 45.9%
C=C(C)[C@@H]1CC[C@]2(c3ncc(C)o3)CC[C@]3(C)[C@H](CC[C@@H]4[C@@](C)(CCC#N)[C@H](C(=C)C)CC[C@]43C)[C@@H]12 | -86.8% [100 µM] (active)
Nc1nc(Nc2ccccc2)c2ncn(Cc3ccc4c(c3)OCO4)c2n1 | 29.4%
CC(=O)OC[C@]12CC[C@@H](C(=O)CBr)[C@@H]1[C@H]1CC[C@@H]3[C@@]4(C)CCCNC(C)(C)[C@@H]4CC[C@@]3(C)[C@]1(C)CC2 | -98.3% [100 µM] (active)
C[C@@H]1C[C@H]2C(=O)O[C@@H](C)[C@H](NC(=O)[C@H](Cc3cc(F)cc(F)c3)NC(=O)Nc3ccc(Cl)cc3F)C(=O)N3C[C@H](O)C[C@H]3C(=O)N3CCN(C)C[C@H]3C(=O)N[C@@H](C)C(=O)N2C1 | 22.8%
COC(=O)C(=Cc1ccccc1[N+](=O)[O-])C(=O)OC | 33.5%
CC1Cc2c(Cl)ncnc2N(C)c2ccc(Cl)cc21 (stereo not drawn) | 50.1%
CC1(C(=O)O)CCC(N)(C(=O)O)C1(C)C (stereo not drawn) | 90%
